The whole screen tested about 5,500 compounds, of which about 2,000 (36%) were called active. Roughly 18% stayed inconclusive and do not appear here. No stated cut-off is given here; in the data, active means normalized growth mostly below about 0.91 (no sharp cut-off); inconclusive means no clear call, values can overlap the other calls; inactive means mostly above about 0.92. The list shows a part of the results.
Assay: chemical genetic growth profiling, strain panel (AID 1159580);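 further: tested at 20 µM; growth read once vehicle control cultures reached saturation at 30 °C; 1 = growth at the plate median or of vehicle wells; lower values mean less growth of the strain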
Conditions: growth OD

Measured: normalized growth

CCCCc1nc(Cl)c(CO)n1Cc1ccc(-c2ccccc2-c2nn[nH]n2)cc1
inactive: S. cerevisiae deletion strains, locus YJR075W, strain HOC1, active compounds read low 0.999 | S. cerevisiae deletion strains, locus YKL009W, strain mrt4, active compounds read low 0.985 | S. cerevisiae deletion strains, locus YKL068W, active compounds read low 0.997 | S. cerevisiae deletion strains, locus YKL085W, strain MDH1 (second series), active compounds read low 0.992 | S. cerevisiae deletion strains, locus YKL085W, strain MDH1, active compounds read low 0.992 | S. cerevisiae deletion strains, locus YKL160W, strain elf1, active compounds read low 0.991 | S. cerevisiae deletion strains, locus YKL190W, strain CNB1, active compounds read low 1.01 | S. cerevisiae deletion strains, locus YKR001C, strain vps1, active compounds read low 0.99 | S. cerevisiae deletion strains, locus YKR026C, strain gcn3, active compounds read low 0.988 | S. cerevisiae deletion strains, locus YKR091W, strain srl3, active compounds read low 0.991 | S. cerevisiae deletion strains, locus YLL001W, strain dnm1, active compounds read low 0.98 | S. cerevisiae deletion strains, locus YLL026W, active compounds read low 0.992 | S. cerevisiae deletion strains, locus YLL041C, strain sdh2, active compounds read low 0.992 | S. cerevisiae deletion strains, locus YLR027C, strain aat2, active compounds read low 0.993 | S. cerevisiae deletion strains, locus YLR039C, strain RIC1, active compounds read low 1.02 | S. cerevisiae deletion strains, locus YLR058C, strain SHM2, active compounds read low 0.997 | S. cerevisiae deletion strains, locus YLR102C, strain apc9, active compounds read low 0.994 | S. cerevisiae deletion strains, locus YLR113W, strain HOG1, active compounds read low 1.01 | S. cerevisiae deletion strains, locus YLR221C, strain rsa3, active compounds read low 0.987 | S. cerevisiae deletion strains, locus YLR258W, strain gsy2, active compounds read low 0.998 | S. cerevisiae deletion strains, locus YLR262C, strain YPT6 (second series), active compounds read low 0.995 | S. cerevisiae deletion strains, locus YLR262C, strain YPT6, active compounds read low 1.04 | S. cerevisiae deletion strains, locus YLR268W, strain sec22, active compounds read low 0.999 | S. cerevisiae deletion strains, locus YLR320W, strain mms22, active compounds read low 0.985 | S. cerevisiae deletion strains, locus YLR330W, strain CHS5, active compounds read low 1.01 | S. cerevisiae deletion strains, locus YLR342W, strain FKS1 (second series), active compounds read low 0.997 | S. cerevisiae deletion strains, locus YLR342W, strain FKS1, active compounds read low 1.01 | S. cerevisiae deletion strains, locus YLR357W, strain rsc2, active compounds read low 0.993 | S. cerevisiae deletion strains, locus YLR370C, strain arc18, active compounds read low 0.987 | S. cerevisiae deletion strains, locus YLR371W, strain rom2, active compounds read low 0.997 | S. cerevisiae deletion strains, locus YLR384C, strain iki3, active compounds read low 0.974 | S. cerevisiae deletion strains, locus YLR418C, strain cdc73, active compounds read low 1 | S. cerevisiae deletion strains, locus YML016C, strain PPZ1, active compounds read low 1 | S. cerevisiae deletion strains, locus YML032C, strain rad52, active compounds read low 1 | S. cerevisiae deletion strains, locus YML120C, strain ndi1, active compounds read low 0.981 | S. cerevisiae deletion strains, locus YML124C, strain tub3, active compounds read low 0.997 | S. cerevisiae deletion strains, locus YMR058W, strain fet3, active compounds read low 1 | S. cerevisiae deletion strains, locus YMR078C, strain ctf18, active compounds read low 0.999 | S. cerevisiae deletion strains, locus YMR125W, strain sto1, active compounds read low 0.982 | S. cerevisiae deletion strains, locus YMR129W, active compounds read low 0.994 | S. cerevisiae deletion strains, locus YMR205C, strain PFK2, active compounds read low 0.998 | S. cerevisiae deletion strains, locus YMR223W, strain ubp8, active compounds read low 1 | S. cerevisiae deletion strains, locus YMR231W, strain pep5, active compounds read low 0.982 | S. cerevisiae deletion strains, locus YMR263W, strain SAP30, active compounds read low 1.02 | S. cerevisiae deletion strains, locus YMR307W, strain GAS1, active compounds read low 0.911 | S. cerevisiae deletion strains, locus YNL067W, strain RPL9B, active compounds read low 1.02 | S. cerevisiae deletion strains, locus YNL071W, strain lat1, active compounds read low 1 | S. cerevisiae deletion strains, locus YNL128W, strain TEP1, active compounds read low 1.01 | S. cerevisiae deletion strains, locus YNL153C, strain GIM3, active compounds read low 1.01 | S. cerevisiae deletion strains, locus YNL183C, strain NPR1, active compounds read low 1.01 | S. cerevisiae deletion strains, locus YNL209W, strain ssb2, active compounds read low 0.979 | S. cerevisiae deletion strains, locus YNL233W, strain BNI4, active compounds read low 1.02 | S. cerevisiae deletion strains, locus YNL248C, strain rpa49, active compounds read low 0.996 | S. cerevisiae deletion strains, locus YNL250W, strain rad50, active compounds read low 0.993 | S. cerevisiae deletion strains, locus YNL271C, strain bni1, active compounds read low 0.995 | S. cerevisiae deletion strains, locus YNL298W, strain CLA4, active compounds read low 0.989 | S. cerevisiae deletion strains, locus YNL307C, strain MCK1, active compounds read low 1.02 | S. cerevisiae deletion strains, locus YNL322C, strain KRE1 (second series), active compounds read low 0.971 | S. cerevisiae deletion strains, locus YNL322C, strain KRE1, active compounds read low 1.01 | S. cerevisiae deletion strains, locus YNR049C, strain mso1, active compounds read low 0.985 | S. cerevisiae deletion strains, locus YNR052C, strain pop2, active compounds read low 0.99 | S. cerevisiae deletion strains, locus YOL006C, strain TOP1, active compounds read low 1.04 | S. cerevisiae deletion strains, locus YOL012C, strain htz1 0.901 | S. cerevisiae deletion strains, locus YOL147C, strain pex11, active compounds read low 1 | S. cerevisiae deletion strains, locus YOR001W, strain rrp6, active compounds read low 0.978 | S. cerevisiae deletion strains, locus YOR061W, strain CKA2, active compounds read low 1.01 | S. cerevisiae deletion strains, locus YOR069W, strain VPS5, active compounds read low 1 | S. cerevisiae deletion strains, locus YOR070C, strain gyp1, active compounds read low 0.986 | S. cerevisiae deletion strains, locus YOR080W, strain dia2, active compounds read low 0.978 | S. cerevisiae deletion strains, locus YOR083W, strain WHI5, active compounds read low 0.981 | S. cerevisiae deletion strains, locus YOR106W, strain vam3, active compounds read low 1 | S. cerevisiae deletion strains, locus YOR136W, strain idh2, active compounds read low 1 | S. cerevisiae deletion strains, locus YOR144C, strain elg1, active compounds read low 1 | S. cerevisiae deletion strains, locus YOR184W, strain ser1, active compounds read low 1 | S. cerevisiae deletion strains, locus YOR231W, strain MKK1, active compounds read low 0.965 | S. cerevisiae deletion strains, locus YOR265W, strain rbl2, active compounds read low 0.999 | S. cerevisiae deletion strains, locus YOR270C, strain vph1, active compounds read low 0.97 | S. cerevisiae deletion strains, locus YOR290C, strain snf2, active compounds read low 1 | S. cerevisiae deletion strains, locus YOR316C, strain cot1, active compounds read low 0.999 | S. cerevisiae deletion strains, locus YPL051W, strain arl3, active compounds read low 0.99 | S. cerevisiae deletion strains, locus YPL055C, strain LGE1, active compounds read low 1.01 | S. cerevisiae deletion strains, locus YPL078C, strain atp4, active compounds read low 0.985 | S. cerevisiae deletion strains, locus YPL106C, strain sse1, active compounds read low 0.964 | S. cerevisiae deletion strains, locus YPL240C, strain hsp82, active compounds read low 1.02 | S. cerevisiae deletion strains, locus YPL241C, strain CIN2, active compounds read low 1.01 | S. cerevisiae deletion strains, locus YPL256C, strain CLN2, active compounds read low 0.967 | S. cerevisiae deletion strains, locus YPR119W, strain clb2, active compounds read low 0.995 | S. cerevisiae deletion strains, locus YPR141C, strain kar3, active compounds read low 1 | S. cerevisiae deletion strains, locus YPR163C, strain tif3, active compounds read low 1.01 | S. cerevisiae deletion strains, locus YPR167C, strain met16, active compounds read low 0.998 | S. cerevisiae deletion strains, strain wtn01, active compounds read low 0.989 | S. cerevisiae strains, strain wild type, active compounds read low 1.01
